Results taken from PubChem BioAssay (NCATS).
Records with an inconclusive call do not appear. Active and inactive are the calls of the source. Unless noted, calls follow the shape of the dose curve; as a rule, active = well fitted curve in either direction with a large enough effect (not every such curve was filed as active); inconclusive = small, poorly fitted or top-dose-only effect, or another doubt; inactive = flat fitted curve, though single readings scatter.

What was measured:
[1] = AP1 Signaling Pathway (AID 357); settings: ME-180 AP-1-bla reporter, EGF-induced, beta-lactamase ratio, 5 h; at 17.2 µM (top of the series) unless noted; also: % is scaled to controls: 0 for no effect and ±100 for the full control effect
How it was run: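 Titration-series screen for positive or negative modulators of EC50 EGF-induced signaling in ME-180 cells carrying an AP-1-driven beta-lactamase reporter. After 5 hours at 37 degrees Celsius, CCF4 460nm/530nm emission ratio gave %Activity; AC50 values derived.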

[2] = NFAT Signaling Pathway (AID 444); settings: Jurkat NFAT-bla M1, carbachol, beta-lactamase ratio, 5 h; at 17.2 µM (top of the series) unless noted;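 also: carbachol stimulus at about its EC50 of 1 µM final; % is scaled to controls: 0 for no effect and ±100 for the full control effect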
How it was run: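 Jurkat cells carrying an NFAT-driven β-lactamase reporter and co-transfected muscarinic M1 receptor were treated with compound plus carbachol (1 uM final, an EC50 level) for 5 h at 37 °C. CCF4 loading followed for 1 h at RT; 460/530 nm ratio gave %activity.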

[3] = Stat Signaling Pathway (AID 446);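 also: ME-180 cervical cancer cells given 40 pM IL-6 alongside compound; SIE-controlled beta-lactamase reporter measured as 460/530 nm FRET emission ratio; % is scaled to controls: 0 for no effect and ±100 for the full control effect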
How it was run: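 Normalization used AC90 stimulation (300 pM IL-6) and AC90 inhibition (125 nM pan-JAK inhibitor at 40 pM IL-6). The underlying signal is SIE-driven beta-lactamase in ME-180 cells after 5 h IL-6 exposure with compound.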

[4] = target: Glucocorticoid receptor (Homo sapiens) (UniProt P04150); assay: GR-GFP Redistribution (AID 450;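 active = compounds whose dose series gives a full or clear partial fitted curve of increased nuclear translocation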; also: potency is read from the fitted curve at half-maximal effect); settings: U2OS GR-GFP nuclear translocation, laser cytometry, 2 h
[5] = target: Glucocorticoid receptor (Homo sapiens) (UniProt P04150); assay: GR-EFC Redistribution (AID 451; calls by dose curve; also: potency is read from the fitted curve at half-maximal effect); settings: CHO-K1 GR-EFC translocation, beta-gal luminescence, 2 h
How it was run: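 CHO-K1 cells stably expressing nuclear-localized β-gal enzyme acceptor and GR fused C-terminally to the enzyme donor fragment; ligand-driven nuclear translocation restores β-gal by complementation. Compounds titrated up to 46 uM final, 2 h at 37 °C; luminescence read.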

[6] = target: Mitogen-activated protein kinase 10 (Mus musculus) (UniProt Q61831); assay: JNK3 AlphaScreen Assay (AID 530);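 also: kinase came from lysate of stimulated human HepG2 cells; signal reports phosphorylation of biotinylated GST-cJun 1-79 at Ser73 with 10 µM ATP; % is scaled to controls: 0 for no effect and ±100 for the full control effect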
How it was run: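 Biotinylated GST-cJun(1-79) served as substrate for JNK3 in HepG2 lysates stimulated with IL-1beta and TNF-alpha. ATP was 10 uM final, pH 7.6. Ser73 phosphorylation was quantified by AlphaScreen (680 nm excitation).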

[7] = target: 3',5'-cyclic-AMP phosphodiesterase 4B (Homo sapiens) (UniProt Q07343); assay: qHTS Assay for Inhibitors of PDE-IV (AID 607; active = well fitted activation curve with a large enough effect in the main read-out, with a control signal flat, not every such curve was filed as active; also: % of control where 0% means no effect)
How it was run: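 HEK293 ACTOne cells with CNG channel (1000/well), endogenous PDE4; membrane potential dye, compounds up to 22.9 uM final. Fluorescence Ex 535/Em 590; RO 20-1724 (100 uM final) as reference.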

[8] = target: Guanine nucleotide-binding protein G(i) subunit alpha-1 (Homo sapiens) (UniProt P63096); assay: qHTS Assay for Inhibitors of RGS12 GoLoco Motif Activity (Green Fluorophore) (AID 879; active = well fitted curve in the direction sought with a large enough effect; an effect the other way counts as inactive or inconclusive; also: potency is read from the fitted curve at half-maximal effect)
How it was run: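 A drop in FITC polarization marked displacement of the FITC-tagged RGS12 GoLoco peptide (10 nM) from Gαi1 (50 nM). Compounds were incubated 10 min at room temperature in Tris pH 7.5 buffer containing 150 mM NaCl, 0.1 mM GDP and 0.05% NP40; unlabeled peptide titration served as control.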

[9] = target: Muscarinic acetylcholine receptor M1 (Rattus norvegicus) (UniProt P08482); assay: qHTS Assay for Antagonists of Acetylcholine Muscarinic M1 Receptor: Measurement of IP-One Response (AID 944; active = well fitted curve in the direction sought with a large enough effect; an effect the other way counts as inactive or inconclusive; also: nearly all actives have a fitted effect of over 75% in size)
How it was run: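 Antagonism was measured as loss of carbachol-driven (EC80) IP1 accumulation in CHO cells carrying rat M1, using a homogeneous IP-One TR-FRET kit read at 620 and 665 nm.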

[10] = target: Pyruvate kinase PKM (Homo sapiens) (UniProt P14618); assay: qHTS Assay for Activators of Human Muscle Pyruvate Kinase (AID 954; active = well fitted curve in the direction sought with a large enough effect, not every such curve was filed as active;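 also: 0% = uninhibited enzyme and -100% = no enzyme or full thiadiazolimine inhibition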)
How it was run: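 Compound pinned into substrate mix (0.5 mM PEP, 0.1 mM ADP), then 0.1 nM PKM2 added; 1 h, RT. Stop/detection luciferase reagent added, luminescence read. Normalized to no-inhibition and no-enzyme or reference-inhibitor controls.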

[11] = target: Alpha-galactosidase (Coffea arabica) (UniProt Q42656); assay: Counterscreen for Glucocerebrosidase Inhibitors: qHTS Assay for Coffee Bean alpha-Galactosidase at pH 4.5 (AID 957; active = well fitted curve in the direction sought with a large enough effect; an effect the other way counts as inactive or inconclusive;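 also: plate controls were enzyme alone for no effect and no enzyme for full effect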)
How it was run: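 Quantitative HTS of compounds (0.7 nM to 77 uM) against coffee bean alpha-galactosidase at pH 4.5, measuring 4-methylumbelliferone fluorescence released from 80 uM substrate.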

[12] = target: Alpha-galactosidase A (Homo sapiens) (UniProt P06280); assay: Counterscreen for Glucocerebrosidase Inhibitors: qHTS Assay for Human alpha-Galactosidase at pH 4.5 (AID 992; active = well fitted curve in the direction sought with a large enough effect; an effect the other way counts as inactive or inconclusive; also: 0% is about no effect)
How it was run: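 Steps: enzyme (2 nM final), then compound across 0.7 nM to 77 uM, then 80 uM fluorogenic galactopyranoside substrate; incubate 20 min at room temperature; quench at pH 10; measure fluorescence at 365/440 nm.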

[13] = target: Alpha-galactosidase (Coffea arabica) (UniProt Q42656); assay: Counterscreen for Glucocerebrosidase Inhibitors: qHTS Assay for Coffee Bean alpha-Galactosidase at pH 5.9 (AID 998; active = well fitted curve in the direction sought with a large enough effect; an effect the other way counts as inactive or inconclusive;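 also: plate controls were uninhibited enzyme for no effect and no-enzyme basal signal for full effect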)
How it was run: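 In 50 mM citric acid pH 5.9 with 0.005% Tween-20, coffee bean enzyme hydrolyses 80 uM 4-MU alpha-D-galactopyranoside over 20 min at RT. Activity is normalized to controls; AC50 comes from Hill-modelled concentration-response data.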

[14] = qHTS Assay for Identification of Small Molecule Agonists for Hypoxia Response Element Signaling Pathway (AID 914; active = well fitted activation curve with a large enough effect in the signal ratio, with a control signal flat, not every such curve was filed as active; the % refers to the signal ratio; also: % of control where 0% means no effect); settings: ME-180 (cervical carcinoma) HRE-bla reporter, beta-lactamase ratio, CoCl2, 17 h; activation: hits give high values
How it was run: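 Reporter activity (beta-lactamase, CCF4 460nm/530nm ratio) in HRE-bla ME-180 cells is recorded after 17 h compound exposure with EC50 CoCl2 at 37 degrees Celsius. AC50 values come from titration data.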

[15] = target: Ubiquitin carboxyl-terminal hydrolase 1 (Homo sapiens) (UniProt O94782); assay: Inhibitors of USP1/UAF1: Pilot qHTS (AID 504865; active = well fitted curve in the direction sought with a large enough effect; an effect the other way counts as inactive or inconclusive;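 also: rhodamine fluorescence freed from ubiquitin-rhodamine substrate followed over time; top concentration of the series differs between compounds; % is scaled to controls: 0 for no effect and ±100 for the full control effect; nearly all actives have a fitted effect of over 35% in size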)
How it was run: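 USP1/UAF1 complex at 1 nM preincubated 15 min at room temperature with compound, then Ub-Rho substrate added at 150 nM final. Fluorescence (480/540 nm) read kinetically in 50 mM HEPES pH 7.8, 0.5 mM EDTA, 1 mM TCEP, 0.1 mg/ml BSA, 0.01% Tween-20.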

[16] = target: Cytochrome P450 2D6 (Homo sapiens) (UniProt P10635); assay: qHTS Assay for Inhibitors and Substrates of Cytochrome P450 2D6 (AID 891; active = well fitted curve in the direction sought with a large enough effect; an effect the other way counts as inactive or inconclusive;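 also: luciferin methyl ether substrate demethylated by CYP2D6 with NADPH regeneration; % is scaled to controls: 0 for no effect and ±100 for the full control effect; nearly all actives have a fitted effect of over 60% in size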)
How it was run: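 Luminescent read-out of luciferin formed by 5 nM human CYP2D6 demethylating 30 uM Luciferin-ME EGE (Km level) over 60 min at room temperature after NADPH regeneration addition. Data normalized to full inhibition by 1.43 uM quinidine.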

[17] = target: Cytochrome P450 2C19 (Homo sapiens) (UniProt P33261); assay: qHTS Assay for Inhibitors and Substrates of Cytochrome P450 2C19 (AID 899; active = well fitted curve in the direction sought with a large enough effect; an effect the other way counts as inactive or inconclusive; also: % is scaled to controls: 0 for no effect and ±100 for the full control effect; nearly all actives have a fitted effect of over 60% in size)
How it was run: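 NADPH-dependent conversion of Luciferin-H EGE (10uM, at KM) by 5nM enzyme in 50mM KPO4, 60 min at 37C following 10 min compound preincubation. Stopped with luciferin detection buffer; luminescence read after 20 min.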

[18] = qHTS Assay for Identification of Small Molecule Antagonists for Thrombopoietin (TPO) Signaling Pathway (AID 918; active = well fitted curve in the direction sought with a large enough effect; an effect the other way counts as inactive or inconclusive; also: potency is read from the fitted curve at half-maximal effect; nearly all actives have a fitted effect of over 60% in size); settings: TPO-dependent cell signaling reporter, antagonist mode
How it was run: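 Antagonist mode at EC50 TPO (26 pM) in IL-3-free medium; murine Ba/F3 cells with human TPO receptor and GPIIb-promoter luciferase, 24 hrs at 37 C before luminescent detection.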

[19] = target: Muscarinic acetylcholine receptor M1 (Rattus norvegicus) (UniProt P08482); assay: qHTS Assay for Antagonists of Acetylcholine Muscarinic M1 Receptor: Kinetic Measurement of Intracellular Calcium Response (AID 943; active = well fitted curve in the direction sought with a large enough effect; an effect the other way counts as inactive or inconclusive;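 also: Fluo-4 calcium signal as peak divided by basal fluorescence over 4 min; nearly all actives have a fitted effect of over 75% in size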)
How it was run: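 Quantitative HTS in CHO-M1 (rat receptor) cells: 10 min compound exposure ahead of 100 nM carbachol, Fluo-4 fluorescence followed 4 min, value expressed as peak-to-basal ratio.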

[20] = target: Pyruvate kinase PKM (Homo sapiens) (UniProt P14618); assay: qHTS Assay for Inhibitors of Human Muscle Pyruvate Kinase (AID 958; active = well fitted curve in the direction sought with a large enough effect; an effect the other way counts as inactive or inconclusive)
How it was run: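 Screening used highly purified human pyruvate kinase M2 under submaximal activity, with PEP at its Km and ADP below Km. After an hour at room temperature, ATP was read by luciferase luminescence.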

Sequence of Glucocorticoid receptor (Homo sapiens) (P04150 whole entry, looked up, the tested form may be a part): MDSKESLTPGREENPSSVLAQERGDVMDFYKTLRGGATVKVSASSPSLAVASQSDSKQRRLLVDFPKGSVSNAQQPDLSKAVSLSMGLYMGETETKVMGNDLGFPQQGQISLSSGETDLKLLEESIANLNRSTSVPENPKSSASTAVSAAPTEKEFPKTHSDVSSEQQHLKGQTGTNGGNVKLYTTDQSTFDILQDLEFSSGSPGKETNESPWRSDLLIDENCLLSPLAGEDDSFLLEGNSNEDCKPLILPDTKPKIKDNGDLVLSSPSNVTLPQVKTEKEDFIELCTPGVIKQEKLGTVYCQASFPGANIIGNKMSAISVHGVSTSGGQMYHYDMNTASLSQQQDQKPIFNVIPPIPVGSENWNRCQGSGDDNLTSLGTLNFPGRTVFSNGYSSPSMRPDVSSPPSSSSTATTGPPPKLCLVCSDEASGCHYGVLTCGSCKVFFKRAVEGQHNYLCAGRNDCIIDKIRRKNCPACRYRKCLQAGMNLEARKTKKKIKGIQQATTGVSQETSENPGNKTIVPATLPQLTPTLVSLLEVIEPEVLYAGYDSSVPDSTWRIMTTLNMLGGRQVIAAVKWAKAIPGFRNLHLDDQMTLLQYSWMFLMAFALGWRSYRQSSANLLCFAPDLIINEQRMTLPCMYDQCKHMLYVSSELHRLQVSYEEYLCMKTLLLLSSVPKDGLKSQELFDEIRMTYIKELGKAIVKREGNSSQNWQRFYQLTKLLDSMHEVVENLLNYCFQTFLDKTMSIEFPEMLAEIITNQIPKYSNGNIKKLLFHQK
Sequence of 3',5'-cyclic-AMP phosphodiesterase 4B (Homo sapiens) (Q07343 whole entry, looked up): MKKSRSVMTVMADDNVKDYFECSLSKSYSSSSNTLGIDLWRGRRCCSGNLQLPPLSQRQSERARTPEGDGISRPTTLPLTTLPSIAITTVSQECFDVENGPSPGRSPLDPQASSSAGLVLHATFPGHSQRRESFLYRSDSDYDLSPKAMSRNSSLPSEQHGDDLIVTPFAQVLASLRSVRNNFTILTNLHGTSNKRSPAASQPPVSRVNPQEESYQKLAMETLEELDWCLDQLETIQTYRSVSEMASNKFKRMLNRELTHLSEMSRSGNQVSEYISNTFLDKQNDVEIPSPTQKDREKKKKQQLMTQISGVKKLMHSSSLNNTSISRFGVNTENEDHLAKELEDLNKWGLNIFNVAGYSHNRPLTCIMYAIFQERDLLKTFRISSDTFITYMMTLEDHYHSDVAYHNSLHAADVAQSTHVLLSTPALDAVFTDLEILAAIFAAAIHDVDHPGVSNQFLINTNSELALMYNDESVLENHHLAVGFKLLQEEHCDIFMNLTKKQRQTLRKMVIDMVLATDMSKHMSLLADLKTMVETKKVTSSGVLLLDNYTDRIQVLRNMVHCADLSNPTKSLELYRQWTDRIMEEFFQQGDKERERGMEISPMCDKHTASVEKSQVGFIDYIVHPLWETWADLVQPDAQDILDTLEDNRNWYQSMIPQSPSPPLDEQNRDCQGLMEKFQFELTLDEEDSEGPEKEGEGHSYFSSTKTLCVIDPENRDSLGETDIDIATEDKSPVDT
Sequence of Alpha-galactosidase (Coffea arabica) (Q42656 whole entry, looked up): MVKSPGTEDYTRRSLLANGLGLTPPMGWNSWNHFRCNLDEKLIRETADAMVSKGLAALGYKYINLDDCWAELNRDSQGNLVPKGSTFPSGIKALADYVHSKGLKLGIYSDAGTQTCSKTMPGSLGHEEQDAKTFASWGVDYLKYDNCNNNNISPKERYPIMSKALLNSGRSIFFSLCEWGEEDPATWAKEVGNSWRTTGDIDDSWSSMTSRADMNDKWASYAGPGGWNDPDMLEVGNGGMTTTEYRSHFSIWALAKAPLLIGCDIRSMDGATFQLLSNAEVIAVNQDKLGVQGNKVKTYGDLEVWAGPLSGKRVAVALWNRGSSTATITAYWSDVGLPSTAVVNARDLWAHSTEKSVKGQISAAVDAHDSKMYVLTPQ
Sequence of Muscarinic acetylcholine receptor M1 (Rattus norvegicus) (P08482 whole entry, looked up): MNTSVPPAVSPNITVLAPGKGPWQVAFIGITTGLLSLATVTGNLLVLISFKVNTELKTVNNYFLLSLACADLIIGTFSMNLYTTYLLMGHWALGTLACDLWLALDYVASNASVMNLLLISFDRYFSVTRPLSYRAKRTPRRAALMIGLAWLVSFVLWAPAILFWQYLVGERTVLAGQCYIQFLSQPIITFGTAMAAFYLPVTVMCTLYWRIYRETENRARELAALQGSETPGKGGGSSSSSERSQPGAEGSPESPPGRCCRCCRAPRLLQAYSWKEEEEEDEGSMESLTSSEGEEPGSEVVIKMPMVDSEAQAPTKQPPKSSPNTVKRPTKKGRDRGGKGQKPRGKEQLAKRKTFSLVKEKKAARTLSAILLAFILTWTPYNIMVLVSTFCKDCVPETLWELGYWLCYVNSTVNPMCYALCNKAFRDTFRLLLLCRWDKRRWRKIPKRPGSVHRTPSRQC
Sequence of Guanine nucleotide-binding protein G(i) subunit alpha-1 (Homo sapiens) (P63096 whole entry, looked up): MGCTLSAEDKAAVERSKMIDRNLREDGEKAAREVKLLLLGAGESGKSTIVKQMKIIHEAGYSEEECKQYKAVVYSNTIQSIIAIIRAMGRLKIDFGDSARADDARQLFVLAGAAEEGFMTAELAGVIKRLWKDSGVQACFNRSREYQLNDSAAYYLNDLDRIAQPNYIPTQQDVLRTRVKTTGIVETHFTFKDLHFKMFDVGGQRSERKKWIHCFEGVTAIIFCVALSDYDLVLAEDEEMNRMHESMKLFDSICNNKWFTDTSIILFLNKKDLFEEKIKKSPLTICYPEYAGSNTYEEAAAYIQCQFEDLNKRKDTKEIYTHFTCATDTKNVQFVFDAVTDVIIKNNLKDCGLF
Sequence of Alpha-galactosidase A (Homo sapiens) (P06280 whole entry, looked up): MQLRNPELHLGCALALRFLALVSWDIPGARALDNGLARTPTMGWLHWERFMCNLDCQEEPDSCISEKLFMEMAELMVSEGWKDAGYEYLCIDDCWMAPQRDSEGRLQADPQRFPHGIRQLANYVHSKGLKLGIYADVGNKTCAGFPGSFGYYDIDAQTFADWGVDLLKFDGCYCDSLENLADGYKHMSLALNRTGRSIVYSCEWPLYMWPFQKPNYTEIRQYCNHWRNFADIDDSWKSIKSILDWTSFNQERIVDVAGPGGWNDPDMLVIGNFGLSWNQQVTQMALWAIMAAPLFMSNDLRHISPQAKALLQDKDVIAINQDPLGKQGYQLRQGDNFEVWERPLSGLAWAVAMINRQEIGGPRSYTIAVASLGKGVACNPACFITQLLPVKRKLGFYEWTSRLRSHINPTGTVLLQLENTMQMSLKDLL
Sequence of Pyruvate kinase PKM (Homo sapiens) (P14618 whole entry, looked up): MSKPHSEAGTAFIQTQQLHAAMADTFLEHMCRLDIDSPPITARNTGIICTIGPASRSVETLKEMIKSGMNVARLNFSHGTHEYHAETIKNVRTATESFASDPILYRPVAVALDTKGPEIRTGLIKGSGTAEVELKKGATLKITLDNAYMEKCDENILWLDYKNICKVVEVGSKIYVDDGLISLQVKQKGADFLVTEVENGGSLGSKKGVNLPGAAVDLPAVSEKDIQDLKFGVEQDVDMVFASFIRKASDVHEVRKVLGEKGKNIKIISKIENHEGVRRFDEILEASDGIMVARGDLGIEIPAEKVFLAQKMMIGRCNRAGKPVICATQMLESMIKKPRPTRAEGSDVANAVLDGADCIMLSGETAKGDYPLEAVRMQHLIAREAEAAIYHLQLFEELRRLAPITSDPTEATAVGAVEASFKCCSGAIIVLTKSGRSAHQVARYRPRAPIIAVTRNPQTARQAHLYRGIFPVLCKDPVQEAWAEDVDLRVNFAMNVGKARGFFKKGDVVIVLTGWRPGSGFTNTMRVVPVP
Sequence of Cytochrome P450 2D6 (Homo sapiens) (P10635 whole entry, looked up): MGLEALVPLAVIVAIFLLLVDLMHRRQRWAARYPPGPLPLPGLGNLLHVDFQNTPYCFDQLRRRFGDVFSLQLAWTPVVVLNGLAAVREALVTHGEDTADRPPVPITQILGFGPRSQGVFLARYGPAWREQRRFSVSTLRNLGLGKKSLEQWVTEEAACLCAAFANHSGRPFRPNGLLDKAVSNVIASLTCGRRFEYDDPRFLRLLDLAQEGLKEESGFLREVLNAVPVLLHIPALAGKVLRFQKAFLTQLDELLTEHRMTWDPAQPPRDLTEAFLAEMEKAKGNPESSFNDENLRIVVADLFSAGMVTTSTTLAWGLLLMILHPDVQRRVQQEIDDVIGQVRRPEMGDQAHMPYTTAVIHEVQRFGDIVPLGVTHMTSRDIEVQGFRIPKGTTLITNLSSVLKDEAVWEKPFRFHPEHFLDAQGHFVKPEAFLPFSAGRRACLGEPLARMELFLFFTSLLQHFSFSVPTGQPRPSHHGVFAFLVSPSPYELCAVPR
Sequence of Ubiquitin carboxyl-terminal hydrolase 1 (Homo sapiens) (O94782 whole entry, looked up): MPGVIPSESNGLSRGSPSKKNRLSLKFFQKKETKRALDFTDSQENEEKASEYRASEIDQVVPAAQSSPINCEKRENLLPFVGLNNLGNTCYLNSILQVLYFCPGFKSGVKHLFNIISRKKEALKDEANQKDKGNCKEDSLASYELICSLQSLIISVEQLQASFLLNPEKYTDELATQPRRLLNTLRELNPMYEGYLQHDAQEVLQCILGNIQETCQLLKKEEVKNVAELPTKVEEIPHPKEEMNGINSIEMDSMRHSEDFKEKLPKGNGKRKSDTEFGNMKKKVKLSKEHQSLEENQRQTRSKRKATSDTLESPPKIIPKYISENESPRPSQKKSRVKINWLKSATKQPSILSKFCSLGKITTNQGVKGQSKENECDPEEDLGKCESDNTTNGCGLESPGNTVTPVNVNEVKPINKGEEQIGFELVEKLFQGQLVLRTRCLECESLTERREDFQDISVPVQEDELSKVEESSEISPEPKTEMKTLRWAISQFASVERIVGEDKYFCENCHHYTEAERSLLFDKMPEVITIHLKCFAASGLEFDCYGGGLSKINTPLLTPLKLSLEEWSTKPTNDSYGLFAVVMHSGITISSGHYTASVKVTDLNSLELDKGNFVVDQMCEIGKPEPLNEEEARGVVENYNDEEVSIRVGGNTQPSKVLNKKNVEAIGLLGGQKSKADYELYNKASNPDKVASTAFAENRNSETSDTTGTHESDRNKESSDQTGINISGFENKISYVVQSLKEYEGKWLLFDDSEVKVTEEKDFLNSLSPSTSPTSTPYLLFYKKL

O=[N+]([O-])c1ccc(O[C@H]2O[C@@H](CO)[C@@H](O)[C@@H](O)[C@@H]2F)c([N+](=O)[O-])c1
inactive: activity change, negative = inhibition [1] -3.88% [at 38 µM] | activity change, negative = inhibition [2] 14.6% [at 38 µM] | outcome [3] | Potency [4] > 46 µM | Potency [5] > 46 µM | outcome [6] | outcome [7] | Potency [8] | Potency [9] | outcome [10] | outcome [11] | outcome [12] | outcome [13]

CC(C)(C)c1ccc(O)c(C[N+](C)(C)C)c1
inactive: activity change, negative = inhibition [1] -0.0649% [at 7.69 µM] | activity change, negative = inhibition [2] -16.5% [at 7.69 µM] | outcome [3] | Potency [4] > 46 µM | Potency [5] > 9.22 µM | activity change, negative = inhibition [6] -0.903% [at 11.4 µM] | outcome [7]

CC(=O)[C@@H]1CC[C@@H]2[C@H]3CC[C@H]4C[C@@H](O)CC[C@]4(C)[C@@H]3C(=O)C[C@]21C
inactive: activity change, negative = inhibition [1] -0.27% [at 38 µM] | activity change, negative = inhibition [2] -2.4% [at 38 µM] | outcome [3] | outcome [7]

CNCCc1nc(N)n[nH]1
inactive: activity change, negative = inhibition [1] 16.9% | activity change, negative = inhibition [2] -10.7% | outcome [3] | Potency [4] > 20.6 µM | activation [14] 12.1%

C[C@H]1C[C@@H](C)C(=O)[C@@H]([C@H](O)CC2CC(=O)NC(=O)C2)C1
active: activity change, negative = inhibition [1] -97.3% | activity change, negative = inhibition [2] -119%
inactive: outcome [7] | Potency [15]

C/C(Cl)=C/CC1(CN2CCCC2=O)C(=O)NC(=O)NC1=O
inactive: activity change, negative = inhibition [1] -3.48% | activity change, negative = inhibition [2] 1.12% | outcome [3] | activation [14] 3.38%

N[C@@H](Cc1cc(O)c(O)cc1O)C(=O)O
inactive: activity change, negative = inhibition [1] -19.5% [at 38 µM] | activity change, negative = inhibition [2] 3.11% [at 38 µM] | Potency [5] > 46 µM | outcome [7] | Potency [16] | Potency [17] | Potency [19] | Potency [9] | outcome [11] | Potency [20] | outcome [12] | outcome [13]
active: Potency [8] 15.8 µM | Potency [18] 12.6 µM

CCCCCCn1c(O)c(C=Nc2c(C)n(C)n(-c3ccccc3)c2=O)c(=O)[nH]c1=O
inactive: activity change, negative = inhibition [1] -18.8% | outcome [3] | Potency [4] > 20.6 µM

CCC(=NCCOc1ccc(Cl)cc1)c1c(O)n(C)c(=O)n(C)c1=O
inactive: activity change, negative = inhibition [1] -1.65% | outcome [3] | Potency [4] > 20.6 µM

CCCCCCn1c(O)c(C=NC2CCN(Cc3ccccc3)CC2)c(=O)[nH]c1=O
inactive: activity change, negative = inhibition [1] -7.92% | outcome [3]

O=C1C2CCN(CC2)[C@@H]1Cc1ccc2ccccc2c1O
inactive: activity change, negative = inhibition [1] 6.63% | outcome [3] | Potency [4] > 20.6 µM
